# Test results taken from the supplement of paper PMC10037445.
# Over roughly 2,900 compounds, “IRF Lucia reporter activity, fold change vs agonist alone” has its median near 0.9; the highest 2% begin near 2.8. This excerpt belongs to a sample that is enriched for the highest values.
# Assays:
# RAW-Dual [1] = assay: IRF Lucia reporter activity, fold change vs agonist alone; cytotoxicity flag (confluency mask): not cytotoxic; higher = enhanced IRF activity
# In short: (§1)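 Library stock was pin-tooled at 50 nL into 384-well plates of RAW-Dual macrophages (50,000 cells/well, DMEM), followed 1 h later by a PRR agonist, and the cells were kept at 37 °C, 5% CO2. Supernatant collected after 20 hours was read for IRF by QuantiLuc luminescence and for NF-κB by QuantiBlue absorbance at 620 nm. Reporter activity is fold change over agonist-alone wells, and a well counted as cytotoxic when its IncuCyte confluency was below 70% of agonist controls in both mask sets.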
# RAW-Dual [2] = assay: IRF Lucia reporter activity, fold change vs agonist alone; higher = enhanced IRF activity; settings: agonist: MPLA (TLR4) […]
# In short: as §1
# RAW-Dual [3] = assay: IRF Lucia reporter activity, fold change vs agonist alone; cytotoxicity flag (confluency mask): cytotoxic (confluency <70% of control); higher = enhanced IRF activity
# In short: as §1
# [4] = agonist: 3'3'-cGAMP (STING) 10 ug/mL
# [5] = library stock concentration (final ~1000-fold dilution): 10 mM, cytotoxicity flag (confluency mask): not cytotoxic
# [6] = library stock concentration (final ~1000-fold dilution): 10 mM, cytotoxicity flag (confluency mask): cytotoxic (confluency <70% of control)
smiles,measurement,setting,value
Cc1[nH]c(C=C2C(=O)Nc3ccc(F)cc32)c(C)c1C(=O)NCCN1CCCC1 (library stock concentration (final ~1000-fold dilution): 2 mM),IRF Lucia reporter activity,RAW-Dual [1]; [4],0.0313
same,IRF Lucia reporter activity,RAW-Dual [1]; agonist: LPS (TLR4) 0.1 ug/mL,0.194
Cc1[nH]c(C=C2C(=O)Nc3ccc(F)cc32)c(C)c1C(=O)NCCN1CCCC1,IRF Lucia reporter activity,"RAW-Dual [2]; library stock concentration (final ~1000-fold dilution): 2 mM, cytotoxicity flag (confluency mask): not cytotoxic",0.869
CC(c1ncncc1F)C(O)(Cn1cncn1)c1ccc(F)cc1F (stereo unspecified),IRF Lucia reporter activity,RAW-Dual [2]; [5],0.639
CC(c1ncncc1F)C(O)(Cn1cncn1)c1ccc(F)cc1F (stereo unspecified) (library stock concentration (final ~1000-fold dilution): 10 mM),IRF Lucia reporter activity,RAW-Dual [1]; [4],1.11
same,IRF Lucia reporter activity,RAW-Dual [1]; agonist: LPS (TLR4) 0.1 ug/mL,0.893
CC1Cc2c([nH]c3ccccc23)C(c2c(F)cc(/C=C/C(=O)O)cc2F)N1CC(C)(C)F (stereo unspecified) (library stock concentration (final ~1000-fold dilution): 10 mM),IRF Lucia reporter activity,RAW-Dual [1]; [4],1.14
same,IRF Lucia reporter activity,RAW-Dual [1]; agonist: LPS (TLR4) 0.1 ug/mL,1.23
Cl.O=C(NC1CCNCC1)c1n[nH]cc1NC(=O)c1c(Cl)cccc1Cl (library stock concentration (final ~1000-fold dilution): 10 mM),IRF Lucia reporter activity,RAW-Dual [3]; [4],0.0898
same,IRF Lucia reporter activity,RAW-Dual [3]; agonist: LPS (TLR4) 0.1 ug/mL,0.581
CS(=O)(=O)O.CS(=O)(=O)O.Cc1ccc(C(=O)Nc2ccc(CN3CCN(C)CC3)c(C(F)(F)F)c2)cc1C#Cc1cnc2[nH]ncc2c1 (library stock concentration (final ~1000-fold dilution): 10 mM),IRF Lucia reporter activity,RAW-Dual [3]; [4],0.00912
same,IRF Lucia reporter activity,RAW-Dual [3]; agonist: LPS (TLR4) 0.1 ug/mL,0.0192
CS(=O)(=O)O.CS(=O)(=O)O.Cc1ccc(C(=O)Nc2ccc(CN3CCN(C)CC3)c(C(F)(F)F)c2)cc1C#Cc1cnc2[nH]ncc2c1,IRF Lucia reporter activity,RAW-Dual [2]; [6],0.0201
COc1ccc(-c2cc3c(C)nc(N)nc3n(C3CCC(OCCO)CC3)c2=O)cn1 (stereo unspecified),IRF Lucia reporter activity,RAW-Dual [2]; [6],0.387
COc1ccc(-c2cc3c(C)nc(N)nc3n(C3CCC(OCCO)CC3)c2=O)cn1 (stereo unspecified) (library stock concentration (final ~1000-fold dilution): 10 mM),IRF Lucia reporter activity,RAW-Dual [3]; [4],0.282
same,IRF Lucia reporter activity,RAW-Dual [3]; agonist: LPS (TLR4) 0.1 ug/mL,0.508
CCOC(=O)c1cnc2ccc(-c3cncc(NS(=O)(=O)c4ccccc4)c3)cn12,IRF Lucia reporter activity,RAW-Dual [2]; [6],4.46
CCOC(=O)c1cnc2ccc(-c3cncc(NS(=O)(=O)c4ccccc4)c3)cn12 (library stock concentration (final ~1000-fold dilution): 10 mM),IRF Lucia reporter activity,RAW-Dual [3]; [4],0.284
same,IRF Lucia reporter activity,RAW-Dual [3]; agonist: LPS (TLR4) 0.1 ug/mL,4.78
Nc1nc2cc(-c3ccc4ncc(C(=O)N5CCOCC5)n4c3)ccc2o1 (library stock concentration (final ~1000-fold dilution): 10 mM),IRF Lucia reporter activity,RAW-Dual [1]; [4],0.343
same,IRF Lucia reporter activity,RAW-Dual [1]; agonist: LPS (TLR4) 0.1 ug/mL,1.04
COCCNCCc1cccc(Nc2ncc3c(n2)-c2ccccc2C(c2ccccc2F)C3)c1 (stereo unspecified) (library stock concentration (final ~1000-fold dilution): 10 mM),IRF Lucia reporter activity,RAW-Dual [3]; [4],0.0166
same,IRF Lucia reporter activity,RAW-Dual [3]; agonist: LPS (TLR4) 0.1 ug/mL,0.159
CN1CCC(c2c(O)cc(O)c3c(=O)cc(-c4ccccc4Cl)oc23)C1CO.Cl (stereo unspecified) (library stock concentration (final ~1000-fold dilution): 10 mM),IRF Lucia reporter activity,RAW-Dual [3]; [4],0.00862
same,IRF Lucia reporter activity,RAW-Dual [3]; agonist: LPS (TLR4) 0.1 ug/mL,0.0242
CN(CC1COCCO1)S(=O)(=O)Nc1ccc2ccc3ncc(-c4cnn(C)c4)cc3c(=O)c2c1 (stereo unspecified),IRF Lucia reporter activity,RAW-Dual [2]; [5],0.63
CN(CC1COCCO1)S(=O)(=O)Nc1ccc2ccc3ncc(-c4cnn(C)c4)cc3c(=O)c2c1 (stereo unspecified) (library stock concentration (final ~1000-fold dilution): 10 mM),IRF Lucia reporter activity,RAW-Dual [1]; [4],0.306
same,IRF Lucia reporter activity,RAW-Dual [1]; agonist: LPS (TLR4) 0.1 ug/mL,0.736
COC(=O)C1=COC(OC2OC(CO)C(O)C(O)C2O)C2C1CC(O)C2C (stereo unspecified),IRF Lucia reporter activity,RAW-Dual [2]; [5],1.12
COC(=O)C1=COC(OC2OC(CO)C(O)C(O)C2O)C2C1CC(O)C2C (stereo unspecified) (library stock concentration (final ~1000-fold dilution): 10 mM),IRF Lucia reporter activity,RAW-Dual [1]; [4],1.08
same,IRF Lucia reporter activity,RAW-Dual [1]; agonist: LPS (TLR4) 0.1 ug/mL,1.3
CCCc1cc(C)[nH]c(=O)c1CNC(=O)c1cc(-c2ccc(N3CCN(C)CC3)nc2)nc2c1cnn2C(C)C (library stock concentration (final ~1000-fold dilution): 10 mM),IRF Lucia reporter activity,RAW-Dual [1]; [4],0.763
same,IRF Lucia reporter activity,RAW-Dual [1]; agonist: LPS (TLR4) 0.1 ug/mL,1.35
CCN(C)S(=O)(=O)Nc1ccc(F)c(C(=O)c2c[nH]c3ncc(-c4cnc(C5CC5)nc4)cc23)c1F (library stock concentration (final ~1000-fold dilution): 10 mM),IRF Lucia reporter activity,RAW-Dual [1]; [4],0.0563
same,IRF Lucia reporter activity,RAW-Dual [1]; agonist: LPS (TLR4) 0.1 ug/mL,0.409
Cc1c(-c2ccccc2)oc2c(C(=O)OCCN3CCCCC3)cccc2c1=O.Cl (library stock concentration (final ~1000-fold dilution): 10 mM water),IRF Lucia reporter activity,RAW-Dual [1]; [4],1.09
same,IRF Lucia reporter activity,RAW-Dual [1]; agonist: LPS (TLR4) 0.1 ug/mL,0.892
Cc1ccc2c(=O)c3cccc(CC(=O)O)c3oc2c1C,IRF Lucia reporter activity,RAW-Dual [2]; [5],0.965
Cc1ccc2c(=O)c3cccc(CC(=O)O)c3oc2c1C (library stock concentration (final ~1000-fold dilution): 10 mM),IRF Lucia reporter activity,RAW-Dual [1]; [4],1.08
same,IRF Lucia reporter activity,RAW-Dual [1]; agonist: LPS (TLR4) 0.1 ug/mL,6.08
Cc1c(-c2ccccc2)oc2c(C(=O)OCCN3CCCCC3)cccc2c1=O.Cl,IRF Lucia reporter activity,"RAW-Dual [2]; library stock concentration (final ~1000-fold dilution): 10 mM water, cytotoxicity flag (confluency mask): not cytotoxic",1.29
